Measurements published in PubChem BioAssay (Tox21).
Inconclusive results are not listed. Activity calls are given as the source filed them. Unless noted, calls follow the shape of the dose curve; as a rule, active = well fitted curve in the direction sought with a large enough effect in the repeat runs; inconclusive = weak or mixed curves; inactive = no such curve, though single readings can be large; an effect the other way counts as inactive or inconclusive.

Tests used:
[1] = qHTS assay to identify small molecule agonists of the estrogen receptor alpha (ER-alpha) signaling pathway in the presence of an antagonist - cell viability counter screen (AID 1259386); also: series mostly up to about 92 µM; nearly all actives have a fitted effect of over 30% in size
Summary of the method: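 Compounds tested at 15 concentrations for 22 h at 37C alongside 10.0nM (final) ICI-182,780 antagonist, in VM7Luc4E2 cells grown in phenol red-free, charcoal-stripped medium. Viability read by CellTiter-Fluor fluorescence after 1 h reagent incubation.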

[2] = biological target: Progesterone receptor (Homo sapiens) (UniProt P06401); assay: qHTS assay to identify small molecule agonists of the progesterone receptor (PR) signaling pathway (AID 1346784; calls by dose curve; also: nearly all actives have a fitted effect of over 30% in size)
Progesterone receptor (Homo sapiens), sequence (P06401 whole entry, looked up): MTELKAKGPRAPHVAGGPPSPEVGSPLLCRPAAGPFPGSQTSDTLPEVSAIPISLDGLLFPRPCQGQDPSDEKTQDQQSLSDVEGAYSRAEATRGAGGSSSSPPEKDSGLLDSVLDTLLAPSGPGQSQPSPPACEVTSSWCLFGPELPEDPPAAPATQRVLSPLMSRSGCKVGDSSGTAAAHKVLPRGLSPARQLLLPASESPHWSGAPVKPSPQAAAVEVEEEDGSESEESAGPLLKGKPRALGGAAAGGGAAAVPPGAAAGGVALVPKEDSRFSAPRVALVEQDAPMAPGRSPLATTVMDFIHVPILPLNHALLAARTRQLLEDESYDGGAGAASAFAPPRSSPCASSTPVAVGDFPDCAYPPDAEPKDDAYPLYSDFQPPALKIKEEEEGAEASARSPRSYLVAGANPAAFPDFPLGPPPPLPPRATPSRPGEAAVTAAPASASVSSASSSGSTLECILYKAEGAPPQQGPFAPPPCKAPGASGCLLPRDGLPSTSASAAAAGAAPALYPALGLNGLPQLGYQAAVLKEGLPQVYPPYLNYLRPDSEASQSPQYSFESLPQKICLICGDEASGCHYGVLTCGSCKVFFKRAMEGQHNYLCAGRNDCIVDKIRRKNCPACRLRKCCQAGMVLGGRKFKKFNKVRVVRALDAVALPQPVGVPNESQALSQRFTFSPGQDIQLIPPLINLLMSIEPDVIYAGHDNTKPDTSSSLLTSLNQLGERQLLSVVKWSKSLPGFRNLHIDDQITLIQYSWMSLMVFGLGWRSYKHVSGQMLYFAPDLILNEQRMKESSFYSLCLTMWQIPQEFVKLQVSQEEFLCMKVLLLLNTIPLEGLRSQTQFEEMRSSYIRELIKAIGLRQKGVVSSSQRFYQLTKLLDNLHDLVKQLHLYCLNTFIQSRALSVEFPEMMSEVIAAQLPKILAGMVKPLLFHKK
Summary of the method: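 HEK 293T PR-UAS-bla reporter cells, 2% charcoal-stripped FBS; 6 hr settle at 37C/5% CO2, compound (DMSO) 16 hr, LiveBLAzer B/G FRET substrate 2 hr RT, fluorescence intensity read.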

[3] = biological target: Progesterone receptor (Homo sapiens) (UniProt P06401); assay: qHTS assay to identify small molecule antagonists of the progesterone receptor (PR) signaling pathway (AID 1346795; active = well fitted inhibition curve with a large enough effect in the signal ratio in the repeat runs, not every such curve was filed as active; the % refers to the signal ratio)
Summary of the method: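 Beta-lactamase reporter, HEK293T PR-UAS-bla line; 2% charcoal-stripped FBS; 6 hr pre-incubation, 37C/5% CO2. Compound + R5020 1 nM final, 16 hr. LiveBLAzer B/G FRET substrate, 2 hr RT; fluorescence intensity read.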

[4] = qHTS assay to identify small molecule antagonists of the progesterone receptor (PR) signaling pathway - cell viability counter screen (AID 1346798); also: series mostly up to about 92 µM; nearly all actives have a fitted effect of over 50% in size
Summary of the method: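 Luminescence readout (CellTiter-Glo, 30 min, RT) of viability in PR-UAS-bla HEK293T cells exposed to compound and R5020 agonist for 16 hr at 37C, 5% CO2; run in the same wells as the beta-lactamase reporter read.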

[5] = qHTS assay to identify small molecule agonists of the progesterone receptor (PR) signaling pathway - cell viability counter screen (AID 1346799; calls by dose curve; also: nearly all actives have a fitted effect of over 45% in size)
Summary of the method: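 HEK293T PR-UAS-bla, 3,000 cells/well, 2% charcoal-stripped FBS; 6 h settle, compound 16 h at 37C/5% CO2; LiveBLAzer 2 h RT, then CellTiter-Glo 30 min RT, luminescence read.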

[6] = qHTS assay to identify small molecule agonists of the TGF-beta/Smad signaling pathway - cell viability counter screen (AID 1346829); also: top concentration of the series differs between compounds; nearly all actives have a fitted effect of over 45% in size
Summary of the method: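 Tox21 qHTS format: SBE-bla HEK 293T cells treated with DMSO-dissolved compounds for 5 hr; CellTiter-Glo luminescence after 30 min at room temperature.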

[7] = qHTS assay to identify small molecule agonists of the TGF-beta/Smad signaling pathway (AID 1346859; active = well fitted activation curve with a large enough effect in the signal ratio in the repeat runs, not every such curve was filed as active; the % refers to the signal ratio; also: series mostly up to about 77 µM)
Summary of the method: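 Read-out: fluorescence at 460 and 530 nm (405 nm excitation) after a 2 hr room-temperature incubation with beta-lactamase FRET substrate. SBE-bla HEK 293T cells had been treated with test compounds for 5 hr at 37 C.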

[8] = Human pregnane X receptor (PXR) small molecule agonists, qHTS cell viability counter screen (AID 1346977); also: nearly all actives have a fitted effect of over 50% in size
Summary of the method: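 Fluorescence read-out (CellTiter-Fluor) of viability in PXR-Luc HepG2 cells, multiplexed with the luciferase agonist read. Compounds in DMSO added after 5hr plating; 24hr total exposure at 37C, 5% CO2.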

[9] = Caspase-3/7 induction in HepG2 cells by small molecules, qHTS assay (AID 1346978); also: nearly all actives have a fitted effect of over 15% in size
Summary of the method: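 Wild-type HepG2 cells, 2,000/well, settled 5 hr at 37 C and 5% CO2, then compound-treated for 17 hr; caspase-3/7 activity read by luminescent Caspase-Glo 3/7 after 30 min at room temperature.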

[10] = Caspase-3/7 induction in CHO-K1 cells by small molecules, qHTS assay (AID 1346980); also: nearly all actives have a fitted effect of over 15% in size
Summary of the method: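 Wild-type CHO-K1 cells exposed to compounds for 17hr at 37 C, 5% CO2. Caspase-3/7 activity then measured by Caspase-Glo 3/7 luminescence after 30min at room temperature.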

[11] = Caspase-3/7 induction in HepG2 cells by small molecules, qHTS cell viability counter screen (AID 1346981); also: series mostly up to about 92 µM; nearly all actives have a fitted effect of over 30% in size
Summary of the method: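 CellTiter-Fluor fluorescence measured viability in the same wells used for Caspase-Glo 3/7. HepG2 (wild type) at 2,000 cells/well were pre-incubated 5 hr, dosed, and given reagent at 16 hr, with 1 hr further at 37C.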

[12] = biological target: Nuclear receptor subfamily 1 group I member 2 (Homo sapiens) (UniProt O75469); assay: Human pregnane X receptor (PXR) small molecule agonists, qHTS assay (AID 1346982); also: nearly all actives have a fitted effect of over 35% in size
Nuclear receptor subfamily 1 group I member 2 (Homo sapiens), sequence (O75469 whole entry, looked up): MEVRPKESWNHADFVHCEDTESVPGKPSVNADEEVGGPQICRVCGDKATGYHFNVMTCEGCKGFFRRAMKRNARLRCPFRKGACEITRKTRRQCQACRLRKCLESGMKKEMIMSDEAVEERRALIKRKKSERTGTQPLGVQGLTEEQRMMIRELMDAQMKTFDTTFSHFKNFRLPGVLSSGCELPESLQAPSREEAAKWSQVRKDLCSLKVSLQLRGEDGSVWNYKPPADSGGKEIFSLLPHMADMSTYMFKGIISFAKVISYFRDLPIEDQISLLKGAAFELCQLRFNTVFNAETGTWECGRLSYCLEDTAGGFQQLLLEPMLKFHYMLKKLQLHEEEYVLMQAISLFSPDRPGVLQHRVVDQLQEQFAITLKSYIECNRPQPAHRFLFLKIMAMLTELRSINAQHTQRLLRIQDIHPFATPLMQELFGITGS
Summary of the method: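 Agonist mode: luminescence from ONE-Glo after 24 h compound exposure at 37C in HepG2 cells carrying hPXR-responsive CYP3A4 luciferase, plated in charcoal-stripped serum medium 5 h beforehand.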

[13] = biological target: Acetylcholinesterase (Homo sapiens) (UniProt P22303); assay: Acetylcholinesterase (AChE) small molecule antagonists: colormetric cell-based qHTS assay (AID 1347395; calls by dose curve; also: nearly all actives have a fitted effect of over 30% in size)
Acetylcholinesterase (Homo sapiens), sequence (P22303 whole entry, looked up): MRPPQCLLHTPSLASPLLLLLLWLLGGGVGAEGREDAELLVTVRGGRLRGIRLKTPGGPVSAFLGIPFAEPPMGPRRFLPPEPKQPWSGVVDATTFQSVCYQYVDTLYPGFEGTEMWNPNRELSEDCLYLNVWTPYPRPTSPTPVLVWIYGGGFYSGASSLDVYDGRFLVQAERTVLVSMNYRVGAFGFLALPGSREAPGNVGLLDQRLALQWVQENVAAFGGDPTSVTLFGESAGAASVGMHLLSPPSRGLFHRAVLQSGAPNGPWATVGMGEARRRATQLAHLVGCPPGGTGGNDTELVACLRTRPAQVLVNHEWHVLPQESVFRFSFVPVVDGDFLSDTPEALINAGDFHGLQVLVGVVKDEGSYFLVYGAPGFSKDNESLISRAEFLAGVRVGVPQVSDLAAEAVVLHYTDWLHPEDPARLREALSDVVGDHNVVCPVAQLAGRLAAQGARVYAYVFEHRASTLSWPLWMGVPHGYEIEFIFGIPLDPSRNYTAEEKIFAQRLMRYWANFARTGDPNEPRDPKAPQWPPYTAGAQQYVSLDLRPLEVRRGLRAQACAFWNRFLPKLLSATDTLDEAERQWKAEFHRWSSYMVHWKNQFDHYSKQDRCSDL
Summary of the method: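 SH-SY5Y cells; cpd 30 min 37 C; + DTNB/acetylthiocholine, 90 min 37 C; colorimetric thiocholine read; qHTS.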

[14] = qHTS assay to identify small molecule antagonists of the TGF-beta/Smad signaling pathway - cell viability counter screen (AID 1346824); also: nearly all actives have a fitted effect of over 50% in size
Summary of the method: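 SBE-bla HEK 293T cells, incubated overnight, then compound plus 0.25 ng/mL TGF-beta1 (stock added) for 5 hr at 37 C. Viability was read in the same wells by CellTiter-Glo luminescence after 30 min at room temperature.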

[15] = biological target: Thyrotropin-releasing hormone receptor (Homo sapiens) (UniProt P34981); assay: qHTS assay to identify small molecule antagonists of the thyrotropin-releasing hormone receptor (TRHR) signaling pathway (AID 1346877; active = well fitted inhibition curve with a large enough effect in the repeat runs, not every such curve was filed as active; also: series mostly up to about 51 µM)
Thyrotropin-releasing hormone receptor (Homo sapiens), sequence (P34981 whole entry, looked up): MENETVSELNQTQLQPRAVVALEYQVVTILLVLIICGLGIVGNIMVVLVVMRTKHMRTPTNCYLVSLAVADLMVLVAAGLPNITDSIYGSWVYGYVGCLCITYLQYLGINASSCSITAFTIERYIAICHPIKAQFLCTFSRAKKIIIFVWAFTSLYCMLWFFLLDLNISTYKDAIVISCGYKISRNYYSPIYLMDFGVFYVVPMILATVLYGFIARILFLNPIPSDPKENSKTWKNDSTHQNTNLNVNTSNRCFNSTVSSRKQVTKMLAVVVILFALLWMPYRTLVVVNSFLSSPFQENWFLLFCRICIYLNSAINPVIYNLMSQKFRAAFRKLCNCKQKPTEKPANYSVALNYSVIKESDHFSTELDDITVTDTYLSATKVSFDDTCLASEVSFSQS
Summary of the method: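 Antagonist mode: after a 5 min room-temperature compound exposure, cells were stimulated with 1 nM (final) TRH. Dye-loaded TRHR-HEK293 cells were used, and calcium-dependent fluorescence was followed for 3 min, with 15-point titrations run in triplicate.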

[16] = Caspase-3/7 induction in CHO-K1 cells by small molecules, qHTS cell viability counter screen (AID 1346979); also: nearly all actives have a fitted effect of over 35% in size
Summary of the method: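 CHO-K1 wt, 1,500 cells/well; 5hr pre-incubation 37C/5% CO2; compound pin transfer (DMSO); 16hr exposure; CellTiter-Fluor added, 1hr, fluorescence read.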

[17] = biological target: Thyrotropin-releasing hormone receptor (Homo sapiens) (UniProt P34981); assay: qHTS assay to identify small molecule agonists of the thyrotropin-releasing hormone receptor (TRHR) signaling pathway (AID 1346891; calls by dose curve;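 also: HEK293 cells expressing TRHR with calcium dye readout; series mostly up to about 58 µM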)
Summary of the method: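 HEK293/TRHR cells, 1500 per well, 18 h 37 °C; Ca dye 2 h 37 °C; pin-tool compound addition (agonist mode); kinetic fluorescence 3 min, 1 s reads; 15 concentrations, triplicate.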

Measured: Potency

Cc1nc(N)nc(N)n1
not listed: [14] | [15] | [16] | [17]
inactive: all other assays above

CN(N=O)C(N)=O
not listed: [4] | [17]
inactive: all other assays above

CC(=O)CCc1ccc2c(c1)OCO2
not listed: [5] | [16]
inactive: all other assays above

C(CCOCC1CO1)COCC1CO1 (stereo not drawn)
not listed: [5] | [17]
inactive: all other assays above

CCC(C)n1c(=O)[nH]c(C)c(Br)c1=O (stereo not drawn)
not listed: [5] | [8]
inactive: all other assays above
